High-throughput results: PubChem BioAssay, National Center for Advancing Translational Sciences (NCATS)
GALC G270D act: galactocerebrosidase G270D activity enhancement, cell-based | AID 1159614 | Potency, µM (series often up to 57.5 µM), most hits filed as activators | 0.1% of 45,000 active | P54803 | 145M-Twi-hGALC-G270D cells (Twitcher mouse brain line with human GALC G270D), HMU-beta-Gal fluorescence, 48 h; further: potency means the concentration at half of the fitted maximal effect; 0% is about no effect; nearly all actives have a fitted effect of over 65% in size
Target sequence (P54803 whole entry G286D): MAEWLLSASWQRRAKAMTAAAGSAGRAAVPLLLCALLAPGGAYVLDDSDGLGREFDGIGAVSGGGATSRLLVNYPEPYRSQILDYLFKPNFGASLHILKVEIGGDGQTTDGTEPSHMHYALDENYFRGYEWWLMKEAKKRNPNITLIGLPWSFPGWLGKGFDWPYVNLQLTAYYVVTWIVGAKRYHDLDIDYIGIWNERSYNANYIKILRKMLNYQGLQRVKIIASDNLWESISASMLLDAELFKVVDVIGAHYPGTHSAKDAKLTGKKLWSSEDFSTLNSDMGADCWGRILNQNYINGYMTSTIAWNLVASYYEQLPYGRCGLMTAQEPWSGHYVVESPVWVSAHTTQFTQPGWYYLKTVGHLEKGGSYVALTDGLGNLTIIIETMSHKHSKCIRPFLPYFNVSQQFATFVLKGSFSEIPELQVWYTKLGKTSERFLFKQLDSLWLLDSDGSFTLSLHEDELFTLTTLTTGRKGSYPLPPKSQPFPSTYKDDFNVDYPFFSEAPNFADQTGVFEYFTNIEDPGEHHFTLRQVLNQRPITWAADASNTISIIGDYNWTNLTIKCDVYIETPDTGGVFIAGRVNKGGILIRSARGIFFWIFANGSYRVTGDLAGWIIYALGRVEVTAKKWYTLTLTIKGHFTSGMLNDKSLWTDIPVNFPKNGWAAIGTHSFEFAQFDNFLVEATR
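Mutant human GALC (G270D), stably expressed in a Twitcher mouse brain cell line lacking endogenous GALC, is measured in live-treated cells via 6-hexadecanoylamino-4-methylumbelliferyl-β-galactoside hydrolysis (0.1 mM final, pH 5.2) with fluorescent detection.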
DRV1 agonist: agonists of human resolvin D1 receptor DRV1 (GPR32); O75388; CHO-K1 GPR32 beta-arrestin PathHunter luminescence, 90 min; zero percent set by DMSO-only wells; activation, % at 76.9 µM; 2.5% of 48,000 active;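 active means activation of at least 60% and not above a set upper limit, about 1 call in 100 departs from these limits; inconclusive means activation of 40% to 60%, or above that upper limit; inactive means activation under 40%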; further: 0% is about no effect
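GPR32 activation in stably transfected CHO-K1 cells, detected as beta-arrestin recruitment by enzyme-fragment complementation. Compound exposure: 90 min, 37 °C.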
FH mod: Identification of activators of human fumarate hydratase by quantitative high-throughput screening; AID 1347055, 2019; Fumarate hydratase, mitochondrial (Homo sapiens), P07954; Potency, µM (series often up to 79.9 µM), for inactives: top-dose activity change, negative = inhibition, usual class: inhibitors; 0.22% of 54,000 active; FH coupled MDH/diaphorase resazurin fluorescence, 15 min; further: potency means the concentration at half of the fitted maximal effect; on the % scale 0 is the no-effect control and ±100 the full control effect; the screen sought activators but most active calls are inhibition curves; nearly all actives have a fitted effect of over 45% in size
B2AR arrestin ag: beta-arrestin recruitment by human beta2-adrenergic receptor ligands; P07550; HTLA Tango cells, beta-arrestin recruitment, luciferase luminescence, 18 h; Potency, µM (titrated, usually from 46.1 µM), most hits filed as activators; 44,000 tested, under 10 active; AID 1347077;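 further: potency means the concentration at half of the fitted maximal effect; 0% = DMSO and full agonism = EC100 isoproterenol or metaproterenol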
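Tango cells (recombinant beta2-AR, beta-arrestin, tTA-driven luciferase), 1500/well in DMEM 1% FBS, treated 18 h at 37 °C with compounds up to 46 µM; luciferin mix added, luminescence read after 15 min; %activity curves fitted and curve-classed.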
The depositor's hits bear a star; i = inactive; u = inconclusive; x = not tested or not shown; ! = repeats disagree; [ ] = another dose, or the depositor's remark. In the library only some 2.8% were active in any assay of this set; here they are far more common. Unless noted, the call rests on the fitted dose curve; in most records, active means well fitted curve in the direction sought with a large enough effect; inconclusive means small, poorly fitted or top-dose-only effect, or another doubt; inactive means no such curve, though single readings can be large; an effect the other way counts as inactive or inconclusive.

SMILES | GALC G270D act | DRV1 agonist | FH mod | B2AR arrestin ag
Cc1cc(O)c2ccccc2c1O | i | 81* | u | x
CS(=O)(=O)c1ccc([C@@H](C[C@H]2CCC(=O)C2)C(=O)Nc2cnccn2)cc1Cl | x | x | 1%[162 µM] | x
COC(=O)C1C(c2ccc(O)cc2)C(C(=O)OC)C1c1ccc(O)cc1 (stereo not drawn) | x | x | 0%[53.3 µM] | x
Cc1ccc(OCC(=O)Nc2c(Cl)ccc3nsnc23)cc1C | i | 84* | -3% | i
CC(C)OCCCn1c(SCC(N)=O)nc2c(sc3ccccc32)c1=O | i | 115* | -6% | i
CCc1cccc(C)c1Nc1c(-c2cccc(O)c2)nc2sccn12 | i | -22 | u | i
Cc1cccc(C)c1Nc1c(-c2ccc(O)cc2)nc2sccn12 | i | -2 | 32µM* | i
CCOC(=O)c1oc2c(c1C)-c1nn(Cc3ccc(Cl)cc3)cc1CC2 | i | -41 | 32µM*[activator] | i
CC(C)S(=O)(=O)c1ccc2nccc(Nc3ccc4scnc4c3)c2c1 | x | x | -10% | x
CCc1ccc(NCc2cc3cc4c(cc3n(CC(=O)Nc3cccc(OC)c3)c2=O)OCO4)cc1 | 28µM* | -44 | -18% | i
Cc1cccc(CNS(=O)(=O)c2ccc(-c3coc(C)n3)cc2)c1 | i | 98* | 1% | i
CC(=O)c1ccc(NS(=O)(=O)c2cccc(S(=O)(=O)c3ccc(Cl)cc3)c2)cc1 | i | 61* | -13% | i
Cc1ccccc1CSc1nc2c(sc3ccccc32)c(=O)n1CCCOC(C)C | i | 21 | -29% | i
CCOC(=O)N1CCN(C(=O)Cn2sc3nc(C)cc(C)c3c2=O)CC1 | x | x | 4% | x
COc1ccc(NC(=O)[C@H]2O[C@@H]3OC(C)(C)O[C@@H]3[C@H]3OC(C)(C)O[C@H]32)c(OC)c1 | i | 97* | -6% | i
COc1cccc(C2=CC(c3ccccc3F)n3ncc(C(=O)Nc4ccc(F)cc4)c3N2)c1 (stereo not drawn) | i | 71* | -26% | i
CCCc1cc(C)[nH]c(=O)c1CNC(=O)c1cc(-c2ccnc(N3CCN(C)CC3)c2)cc2c1cnn2C(C)C | x | x | 7% | x
CCOC(=O)N1c2ccc(C(F)(F)F)cc2C(N(Cc2cc(C(F)(F)F)cc(C(F)(F)F)c2)C(=O)OC)CC1CC (stereo not drawn) | x | x | -6% | x
N#C[C@@H]1C[C@H](F)CN1C(=O)CNC1[C@H]2CN(C(=O)c3ccc(F)cc3)C[C@@H]12 (stereo partly drawn) | x | x | 5% | x
CCCS(=O)(=O)c1nc(S(=O)(=O)c2ccc(C)cc2)c(N(CC)CC)s1 | 7.9µM* | -34 | -25% | i
Oc1cccc(C(Nc2ccccn2)c2ccc3cccnc3c2O)c1Cl (stereo not drawn) | x | 81* | x | u
CCC(C)C(=O)Oc1cc(C)ccc1C1(COC(=O)C(C)C)CO1 (stereo not drawn) | x | x | 5%[53.3 µM] | x
CC(=O)Nc1c(C(=O)Nc2cccc(C)c2)nnn1-c1ccc(C)cc1 | i | 119* | -22% | i
Cc1ccc(-n2ncc3c(Nc4cccc(C(F)(F)F)c4)ncnc32)cc1C | i | 94* | -1% | i
COc1ccc(/C=C2\COc3ccc(C)cc3C2=O)cc1O | x | x | -22%[53.3 µM] | x
SMILES | GALC G270D act | DRV1 agonist | FH mod | B2AR arrestin ag
Cc1ccc(-c2csc(=Nc3ccccc3)n2CCCO)cc1 | i | 86* | -20% | i
Oc1ccc2nc(CN3CCC(Cc4ccccc4F)CC3)[nH]c2c1 | x | x | -7% | x
C/C=C/C1=CC2=C(CO1)C(=O)C(C)(O)C(OC(=O)c1c(C)cc(OC)cc1O)C2 (stereo not drawn) | x | x | 0%[53.3 µM] | x
Cc1oc(-c2ccc(Cl)cc2)nc1CN1CCCC(C(=O)NCc2ccccc2)C1 (stereo not drawn) | i | 106* | -13% | i
COc1cc(/C=C/C(=O)OC[C@H]2O[C@@](CO)(O[C@H]3O[C@H](CO)[C@@H](O)[C@H](O)[C@H]3O)[C@@H](OC(=O)/C=C/c3ccc(O)c(OC)c3)[C@@H]2O)ccc1O | x | x | -4%[20.6 µM] | x
CCc1ccccc1S(=O)(=O)Cc1ccc(C(=O)NCCc2ccc(Cl)cc2)o1 | i | 66* | u | i
O=C(CSc1cn(CCNC(=O)c2c(F)cccc2F)c2ccccc12)Nc1ccc2c(c1)OCCO2 | i | 68* | 1% | i
O=c1cc[nH]c(=S)[nH]1 | i | 68* | -15%[53.3 µM] | x
Cc1c(Cl)cccc1-n1nc(C)c2c(C)cc(=O)n(CC(=O)NCc3ccccc3)c21 | i | -7 | -14% | i
CC(C)OCCCn1c(SCC(=O)Nc2ccc(F)cc2)nc2c(sc3ccccc32)c1=O | i | -4 | 1% | i
CC(C)CCNC(=O)c1ccc2c(c1)nc(Nc1n[nH]c3ccc(-c4ccccc4OC(F)(F)F)cc13)n2C1CCC(O)CC1 (stereo not drawn) | x | x | -1% | x
CN(C)CCn1nnnc1SCC1=C(C(=O)O)N2C(=O)[C@@H](NC(=O)Cc3csc(N)n3)[C@H]2SC1 | i | -4 | -3%[53.3 µM] | x
COc1ccc(NC(=O)CN(C)S(=O)(=O)c2ccc3[nH]c4c(c3c2)CCCC4)cc1Cl | i | 91* | -28% | i
C[C@@H]1CCC2C(C)(C)[C@H](O)[C@H](O)C[C@]2(C)[C@@]12Cc1c(O)cc3c(c1O2)CN(CCCC(=O)O)C3=O (stereo partly drawn) | x | x | 7%[53.3 µM] | x
CC1CCC2(NC1)OC1C(O)C3C4CCC5CC(O[C@@H]6O[C@H](CO)[C@@H](O)[C@H](O)[C@H]6O[C@@H]6O[C@@H](C)[C@H](O)[C@@H](O)[C@H]6O)CCC5(C)C4CCC3(C)C1C2C (stereo partly drawn) | x | x | 11%[20.6 µM] | x
CC#CC(=O)N1CCC[C@H]1c1nc(-c2ccc(C(=O)Nc3ccccn3)cc2)c2c(N)nccn12 | x | x | 7% | x
Cn1nccc1Nc1nccc(-c2ccn([C@H](CO)c3ccc(Cl)c(F)c3)c(=O)c2)n1 | x | x | 1% | x
C=CC(=O)N1CCN(C(=O)c2cc(-c3cc(Cl)ccc3Cl)c(Cl)cc2OC)CC1 | x | x | -5% | x
CCOc1cc(CNCCSc2nnnn2C)cc(Cl)c1OCc1ccc(Cl)cc1 | i | 26 | u | i
COc1ccc2c(c1)CCc1c(C(=O)Nc3c(C)nn(Cc4ccc(Cl)cc4)c3C)noc1-2 | i | 6 | -25% | i
Cc1cc(C)c2c(N)c(C(=O)NCc3ccc(Cl)cc3)sc2n1 | x | x | -7% | x
CCCCNC(=O)c1ccc(-c2nc(CS(=O)(=O)c3ccc(C)cc3)c(C)o2)cc1 | i | 69* | -11% | i
COc1c(C)c(OCC(O)C(C)(C)O)cc2c1CNC2=O (stereo not drawn) | x | x | -2% | x
C=C(CC)C(=O)c1ccc(OCC(=O)O)c(Cl)c1Cl | i | 90* | -6%[53.3 µM] | x
CO[C@@]1(NC(=O)CSCC#N)C(=O)N2C(C(=O)O)=C(CSc3nnnn3C)CS[C@@H]21 | i | 64*! | 3%[53.3 µM] | x
O=C1c2ccccc2-[n+]2ccc3c([nH]c4ccccc43)c21 | x | x | 6.9µM* | x
